Measured values from PubChem BioAssay (NCI).
About 83,000 compounds went through this panel and 20% of them were active in at least one assay; those are over-represented in the sample as a whole.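 Growth was measured after 48 h exposure to one concentration of compound in 96-well plates. Values under 10 count as active.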 Unmarked numbers belong to inactive results.

system: MDA-MB-468 breast; assay: NCI-60 one-dose screen, 48 h (100 = growth as untreated, 0 = no growth, -100 = all killed); details: 10 µM unless noted

SMILES	growth [%]
O=C(Nc1ccc(-n2cc(-c3ccncc3)c(-c3ccc(O)c(Cl)c3)n2)cc1)c1cc(C(F)(F)F)cc(C(F)(F)F)c1	64.9
CNC(=O)c1cc(COc2nnc(Nc3ccc(Cl)cc3)c3ccoc23)ccn1	65
C#Cc1nc(C(=O)NCCC(=O)Nc2ccc(NC(=O)c3ccc(/C=C/C(=O)c4nccn4C)cc3)cc2)cs1	20.6
N#Cc1c(-c2ccc(F)cc2)nc(N=Nc2c(O)[nH]c3ccc(Cl)cc23)nc1N1CCOCC1	47.1
